SENP7 inh: blocks the human protease SENP7; AID 434973; recombinant SENP7, Z-RLRGG-aminoluciferin luminescence, 40 min; hit rate 1.5% among 330,000; inhibition, % at 5 µM;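 active means inhibition above about 50% at the single test dose, limit read from the data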;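 further: plate controls were DMSO with enzyme for no effect and no enzyme buffer wells for full effect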
SENP8 block-1: blocks human SENP8 cleavage of Nedd8 substrate | recombinant SENP8, Nedd8 substrate fluorescence | inhibition, % at 20 µM | hit rate 0.64% among 360,000 | AID 602440; in the data active means inhibition mostly above about 40%, no sharp cut-off; inactive means mostly below about 27%
Target sequence (Q96LD8 whole entry, looked up): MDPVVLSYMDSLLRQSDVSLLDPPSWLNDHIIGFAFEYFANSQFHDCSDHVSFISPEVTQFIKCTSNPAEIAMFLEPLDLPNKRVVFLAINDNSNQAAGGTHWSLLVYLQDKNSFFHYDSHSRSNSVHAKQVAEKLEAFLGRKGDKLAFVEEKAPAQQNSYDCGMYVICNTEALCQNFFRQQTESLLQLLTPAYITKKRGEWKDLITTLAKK
HSP90 inh: HSP90 refolding inhibition in rabbit reticulocyte lysate. hit rate 0.91% among 290,000. luciferase refolding luminescence, 3 h. inhibition, % at 5.6 µM. AID 1789;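 active means inhibition above the screen-wide mean plus 3 SD, computed separately per campaign, cut at about 16% in these data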;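 further: 0% = DMSO wells and 100% = 60 µM geldanamycin wells; inhibitors lower the luminescence because luciferase stays unfolded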
SENP6 inh: SENP6 protease inhibition; Recombinant SENP6 catalytic domain, aminoluciferin luminescence; inhibition, % at 10 µM; hit rate 1.8% among 330,000; AID 2599;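 active means inhibition above about 50% at the single tested dose, limit read from the data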;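 further: plate controls were DMSO wells with enzyme for no effect and DMSO wells lacking enzyme for full effect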
Target sequence (Q9GZR1 628-1112 limits assumed): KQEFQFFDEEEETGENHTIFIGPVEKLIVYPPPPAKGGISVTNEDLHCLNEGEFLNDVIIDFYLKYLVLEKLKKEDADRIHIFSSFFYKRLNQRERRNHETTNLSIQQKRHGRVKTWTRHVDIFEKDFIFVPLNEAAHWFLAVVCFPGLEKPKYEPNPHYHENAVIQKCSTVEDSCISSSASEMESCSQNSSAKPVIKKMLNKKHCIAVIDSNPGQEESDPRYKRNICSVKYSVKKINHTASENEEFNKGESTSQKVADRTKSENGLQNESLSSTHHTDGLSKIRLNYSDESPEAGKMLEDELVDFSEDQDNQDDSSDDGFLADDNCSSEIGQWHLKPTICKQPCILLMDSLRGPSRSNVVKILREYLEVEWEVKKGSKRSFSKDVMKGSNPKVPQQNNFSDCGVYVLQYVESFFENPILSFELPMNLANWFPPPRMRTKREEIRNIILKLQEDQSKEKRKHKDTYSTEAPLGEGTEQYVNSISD
SENP8 block-2: blocks the human protease SENP8. inhibition, % at 10 µM. hit rate 1.2% among 330,000. purified SENP8, Z-RLRGG-aminoluciferin cleavage, luminescence; in the data active means inhibition above about 50%
LGR2 inh: inhibitors of bursicon-induced Drosophila LGR2 receptor cAMP signaling. HEK293 LGR2, CRE-luciferase, bursicon-stimulated, 4 h. inhibition, % at 9.99 µM. hit rate 0.35% among 380,000;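 active means drop in luminescence signal, shown as inhibition above about 50% in the replicate tests, limit read from the data, passing the limit was not always enough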;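 further: agonist challenge used bursicon conditioned medium at about half maximal strength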
* marks the source's active call; other numbers are inactive results; · = no result shown; + = active, no number; ! = a repeat was not active. Compounds with a hit are over-represented: about 2.3% of the library has one in this group of screens.

SMILES | SENP7 inh | SENP8 block-1 | HSP90 inh | SENP6 inh | SENP8 block-2 | LGR2 inh
C[n+]1cc2c3c(ccc2c2ccc4cc5c(cc4c21)OCO5)OCO3 | · | · | · | · | · | 101*
Nc1[nH]n2c(=O)c3c(nc2c1N=Nc1ccccc1)CCCC3 | -4 | 53* | 0 | 6 | 3 | ·
CCOC(=O)N1CCN(C2=C(NS(=O)(=O)c3ccc(Br)cc3)C(=O)c3ccccc3C2=O)CC1 | · | 54* | · | · | · | -1
Cc1ccc(SCc2cn3ccccc3n2)cc1 | 23 | 14 | 5 | 21 | 10 | -90
C[C@H]1CN([C@@H](C)CO)S(=O)(=O)c2ccc(C#CCN(C)C)cc2O[C@@H]1CN(C)C(=O)c1ccccc1F | · | · | · | · | · | 7
O=C(Nc1ccccc1Cl)c1cccc(COc2cc(Cl)ccc2Cl)c1 | -3 | 23 | 1 | 9 | 5 | ·
COc1ccc([N+](=O)[O-])c(S(=O)(=O)c2ccc(Cl)cc2)n1 | -5 | 12 | 1 | -16 | -14 | 97*
COc1ccc2c3c(n(C)c2c1)[C@@H](CO)N(C(=O)CC1CC1)CC31CN(Cc2ccccc2)C1 | · | · | · | · | · | 0
COc1ccccc1-c1cnc2c(c1)C(=O)N([C@@H](C)CO)C[C@H](C)[C@H](CN(C)Cc1cccc(F)c1)O2 | · | · | · | · | · | 5
CCN1CCN(c2cc(C)c3cc(NC(=S)N4CCCC(C)C4)ccc3n2)CC1 (stereo not drawn) | -6 | -407 | 31* | -33 | -4 | 23
O=C(C[C@@H]1CC[C@H]2[C@@H](COC[C@H](O)CN2S(=O)(=O)c2cccc(F)c2)O1)NCCCN1CCOCC1 | · | · | · | · | · | 5
Cc1[nH]c2ccccc2c1/C=N/Nc1nc2ccccc2[nH]1 | -5 | -160 | 2 | -24 | -13 | 100*
COc1ccc(/C=N/NC(=S)Nc2cccc(C(=O)O)c2)cc1OC | 4 | -45 | 11 | 12 | 9 | 82*
COc1cccc(-c2ccc([C@H]3[C@@H](CO)N4C(=O)CN(C(=O)c5ccncc5)C[C@@H]34)cc2)c1 | · | · | · | · | · | -1
COc1ccc(NC(=O)N(C)C[C@@H]2OCCCC[C@H](C)Oc3ccc(NC(=O)NC4CCCCC4)cc3C(=O)N([C@H](C)CO)C[C@@H]2C)cc1 | · | · | · | · | · | 57*
C[C@@H]1CN([C@@H](C)CO)C(=O)c2cc(NS(=O)(=O)c3cn(C)cn3)ccc2O[C@H]1CN(C)C(=O)Nc1ccc(C(F)(F)F)cc1 | · | · | · | · | · | 28
C[C@H]1CN([C@@H](C)CO)C(=O)c2cccc(NS(=O)(=O)c3cccs3)c2O[C@@H]1CN(C)CC1CCCCC1 | · | · | · | · | · | -15
CCCNC(=O)c1noc2c1CCc1ccccc1-2 | 4 | 6 | 7 | -1 | -11 | -41
CCN1/C(=C/C(C)=C/c2sc3ccccc3[n+]2CC)Sc2ccccc21 | -1 | 35 | 1 | 11 | 18 | 110*!
COCC(=O)N1C[C@@H](C)[C@@H](OC)CN(C)C(=O)c2ccc(NC(=O)Nc3cccc(F)c3)cc2OC[C@@H]1C | · | · | · | · | · | -20
O=C(CSc1ccc(-c2nc3ccccc3[nH]2)cn1)Nc1ccc2c(c1)OCCO2 | -6 | -113 | -2 | -21 | -12 | ·
CN(C1=C(NC(=O)c2ccc(Cl)cc2)C(=O)c2ccccc2C1=O)c1ccccc1 | 15 | 57* | 4 | 25 | 10 | 6
CC(C)NC(=O)/C(C#N)=C/c1ccc(N(C)C)o1 | -8 | 40* | 1 | -7 | 0 | ·
C[C@@H]1CN([C@@H](C)CO)S(=O)(=O)c2ccc(C#CC3(O)CCCC3)cc2O[C@@H]1CN(C)C(=O)Cc1ccncc1 | · | · | · | · | · | 2
Cc1ccc(N=Cc2cc(Cc3ccccc3Cl)cc([N+](=O)[O-])c2O)c(O)c1 | -8 | 52* | 4 | 17 | 10 | ·
SMILES | SENP7 inh | SENP8 block-1 | HSP90 inh | SENP6 inh | SENP8 block-2 | LGR2 inh
C[C@@H]1CN([C@@H](C)CO)C(=O)c2cc(NC(=O)Nc3ccc(F)cc3)ccc2O[C@@H](C)CCCCO[C@@H]1CN(C)S(=O)(=O)c1cn(C)cn1 | · | · | · | · | · | 11
CCn1c2ccccc2c2cc(CNCc3ccc(OC)cc3OC)ccc21 | -1 | -17 | 9 | -28 | -14 | 102*
O=C1/C(=C/c2ccc(Br)cc2)Oc2cc(O)ccc21 | 21 | -299 | -2 | 56* | 53* | -27
Cc1csc(N=Nc2ccc(N(C)C)cc2)[n+]1[O-] | · | 11 | · | · | · | 75*
CC(C)NC(=O)N[C@H]1CC[C@H](CC(=O)NCCN2CCCC2)O[C@H]1CO | · | · | · | · | · | 2
O=C(NCc1cc(C(F)(F)F)ccc1Cl)c1cccc2c1C(=O)c1ccc(N3CCC(N4CCCCC4)CC3)cc1S2(=O)=O | · | 17 | · | · | · | +
O=C1OC(/C(=C\Nc2cc(Cl)ccc2O)[N+](=O)[O-])c2ccccc21 (stereo not drawn) | -8 | 28 | 38* | 5 | -4 | ·
O=C1C(Cl)=C(NCCCN2CCOCC2)C(=O)c2ccccc21 | · | 64* | · | · | · | ·
COc1ccc(-c2cn3c(C)c(C(=O)Nc4cc(NC(C)=O)ccc4OC)sc3n2)cc1 | 2 | -287 | 54* | -9 | -6 | ·
Cc1c(NC(=S)N/N=C\c2ccccc2O)c(=O)n(-c2ccccc2)n1C | -1 | -212 | -2 | -2 | 8 | ·
COc1ccccc1/C=C1\SC(=S)N(CCC(=O)N2CCCCC2CCO)C1=O (stereo not drawn) | -5 | 51* | -3 | 2 | 0 | 10
COc1cc(CCNC2=CC(=O)c3ncccc3C2=O)ccc1O | · | 97* | · | · | · | 1
COC(=O)CNC(c1ccccc1)c1cc(Br)ccc1N (stereo not drawn) | 3 | 21 | 6 | -2 | 3 | -5
C/C(=N\Nc1ccc(C#N)cc1[N+](=O)[O-])c1ccc(O)cc1 | -3 | 44* | 1 | -18 | 0 | 20
O=C(NC1=C(Nc2ccc(Cl)cc2)C(=O)c2ccccc2C1=O)c1ccccc1 | 13 | 52* | 0 | 12 | 11 | ·
C[C@H](CO)N1C[C@H](C)[C@@H](CN(C)C)Oc2cc(C#Cc3ccncc3)ccc2S1(=O)=O | · | · | · | · | · | -18
COc1ccc(-c2cn3c(C)c(C(=O)N4CCc5ccccc5C4)sc3n2)cc1 | -5 | 14 | 19* | -2 | 8 | ·
CC(C)(C)c1ccc(S(=O)(=O)/N=C2\C=C(NS(=O)(=O)c3ccccc3)C(=O)c3ccccc32)cc1 | 7 | 51* | -1 | 27 | 3 | 14
Clc1ccc(COn2c(-c3ccc(Cl)cc3)nc3ccccc32)cc1 | -5 | 0 | -1 | 18 | 4 | ·
Cc1nnc(NC(=O)C2COc3ccccc3O2)s1 (stereo not drawn) | 5 | 4 | 1 | -11 | -4 | ·
C[C@H](NC(=O)[C@H]1[C@H](CO)[C@H]2Cn3c(ccc(-c4ccccc4)c3=O)[C@H]2N1C)c1ccccc1 | · | · | · | · | · | 14
Cc1nn(CC(=O)Nc2ccc(Cl)cn2)c(C)c1[N+](=O)[O-] | 4 | 11 | -4 | -8 | 7 | ·
COCC#Cc1cnc2c(c1)C(=O)N([C@H](C)CO)C[C@H](C)[C@@H](CN(C)C(=O)c1ccc3c(c1)OCO3)O2 | · | · | · | · | · | -9
C[C@@H]1CN([C@H](C)CO)C(=O)c2cc(C#Cc3ccccn3)cnc2O[C@@H]1CN(C)C(=O)c1ccccn1 | · | · | · | · | · | 10
C[C@@H](NC(=O)[C@H]1[C@H](CO)[C@H]2Cn3c(cccc3=O)[C@H]2N1CC1CCCC1)c1ccccc1 | · | · | · | · | · | 7
O=Cc1cc(N=Nc2cccc(C(=O)O)c2)ccc1O | 98* | 23 | 14 | 95* | 97* | 19
C[C@@H]1CN([C@H](C)CO)C(=O)Cc2cc(NS(C)(=O)=O)ccc2O[C@@H]1CN(C)CC1CCCCC1 | · | · | · | · | · | 8
COc1ccc(C(=O)C(CN2CCOCC2)c2ccccc2)cc1 (stereo not drawn) | 13 | 6 | 2 | -20 | -1 | 54*
O=C(Cn1cc(SCc2ccccc2Cl)c2ccccc21)N1CCOCC1 | 40 | 11 | -1 | 75* | 43 | -72

Bioassay records from PubChem.
